Screens as filed in PubChem BioAssay.
MCF10A rereplic: A quantitative high throughput screen for small molecules that induce DNA re-replication in MCF 10a normal breast cells; Potency, µM (highest dose often 46.1 µM), for inactives: top-dose activity, positive = re-replication, actives largely listed as activators; MCF 10A DNA re-replication, Hoechst nuclear intensity, 48 h; actives 2.9% (n = 350,000); further: % of control where 0% means no effect; nearly all actives have a fitted effect of over 50% in size
HT1080 IDH1KD tx: qHTS for induction of synthetic lethality in tumor cells producing 2HG: qHTS for the HT-1080-IDH1KD cell line. HT-1080 IDH1 knockdown viability, ATP luminescence, 48 h. Potency, µM (highest dose often 46.1 µM), without a hit: at the top dose activity, negative = toxicity, hits mostly cytotoxic. actives 2% (n = 360,000). AID 686971, 2013;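 further: 0% = DMSO wells and -100% = cell-free medium wells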
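Luminescent ATP read-out (CellTiter-Glo, 10 min at room temperature) after 48 h compound exposure at 37 °C gave viability of IDH1-knockdown HT-1080 cells. Activity was normalised to DMSO and cell-free wells, then fitted as concentration-response curves.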
KB-3-1 tox: qHTS assay for MDR1-selective chemotherapeutics: Primary screen using the parental adenocarcinoma cell KB-3-1; KB-3-1 viability, CellTiter-Glo ATP luminescence, 72 h; Potency, µM (doses to about 46.1 µM), hits mostly cytotoxic; actives 1.4% (n = 400,000); further: on the % scale 0 is the no-effect control and ±100 the full control effect; nearly all actives have a fitted effect of over 60% in size
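Parental KB-3-1 viability, qHTS format: 72 h compound exposure, 37 °C; CellTiter-Glo; media-only wells and DMSO plates as controls; concentration-effect fits on corrected data.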
SW480 rerep: A quantitative high throughput screen for small molecules that induce DNA re-replication in SW480 colon adenocarcinoma cells; Potency, µM (top dose mostly 46.1 µM), for inactives: at the highest dose re-replication activation, hits mostly activators; actives 1.8% (n = 340,000); SW480 DNA re-replication, Hoechst DNA content imaging, 48 h; AID 624297, 2012; further: % of control where 0% means no effect; nearly all actives have a fitted effect of over 55% in size
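First, 250 cells per well were seeded. Next, compound or vehicle (23 nL) was pinned in, plates sat 48 hr at 37 C. Finally Hoechst was added for 40 min before fluorescence scanning.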
KB-V1 cytotox: qHTS assay for MDR1-selective chemotherapeutics: Primary screen using the drug-selected MDR subline cells KB-V1. KB-V1 MDR cells viability, CellTiter-Glo, 72 h. Potency, µM (doses to about 46.1 µM), hits mostly cytotoxic. actives 3.4% (n = 400,000). AID 1347076, 2019; further: on the % scale 0 is the no-effect control and ±100 the full control effect; nearly all actives have a fitted effect of over 60% in size
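KB-V1, DMEM (no phenol red) + 10% FBS; cpd pin-transferred, titration series; 72 h, 37 degrees C; CellTiter-Glo, luminescence. Data normalized, curve-fit.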
HT1080-NT tox: qHTS for induction of synthetic lethality in tumor cells producing 2HG: qHTS for the HT-1080-NT fibrosarcoma cell line; Potency, µM (top dose mostly 46.1 µM), for the others: top-dose activity, negative = less viability, usual class: cytotoxic; actives 1.6% (n = 360,000); AID 686970, 2013; HT-1080-NT fibrosarcoma viability, CellTiter-Glo ATP luminescence, 48 h;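 further: NT is the 2HG producing partner of a matched IDH1 knockdown line; 0% = DMSO-treated cells and -100% = media-only wells without cells; nearly all actives have a fitted effect of over 55% in size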
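Viability by CellTiter-Glo luminescence after 48 h compound exposure at 37C of HT-1080-NT cells (750/well, RPMI, 5% FBS). % activity scaled between DMSO wells and medium-only wells, then curve-fitted and categorized by curve class.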
Starred values were filed as active, the others as inactive; i = inactive; ? = inconclusive; nt = not tested or not shown; [ ] = remark or other dose. Rows were chosen to be rich in hits. Some 7.9% of all compounds tested hit in one or more screens of this group. The call rests on the fitted dose curve; in most records, active means well fitted curve in the direction sought with a large enough effect; inconclusive means small, poorly fitted or top-dose-only effect, or another doubt; inactive means no such curve, though single readings can be large; an effect the other way counts as inactive or inconclusive. Potency means the concentration at half of the fitted maximal effect.

SMILES	MCF10A rereplic	HT1080 IDH1KD tx	KB-3-1 tox	SW480 rerep	KB-V1 cytotox	HT1080-NT tox
CCc1cccc2c(C(=O)COC(=O)c3c(C)noc3C)c[nH]c12	23µM*	?	i	?	?	?
Cc1ccc(NC(=S)N2CCCC(c3nc4ccccc4[nH]3)C2)cc1 (configuration not stated)	0%	12%	i	-35%	i	1%
COc1ccc(-n2nnnc2SCC(=O)Nc2cc(OC)c([N+](=O)[O-])cc2C)cc1	4.6µM*	-23%	i	2%	i	-14%
CCn1c(=O)sc2cc(NC(=O)c3cccc(OC)c3)ccc21	nt	nt	i	nt	i	nt
COC(=O)c1c(NC(=O)C(C)(C)C)sc2c1C(C(=O)OC)CC2 (configuration not stated)	20%	-2%	?	-3%[9.22 µM]	21µM*	4%
O=C(Nc1nnc(CSCc2ccc(Cl)cc2)s1)c1cccc([N+](=O)[O-])c1	26%	6%	i	-1%	i	3%
COc1ccc(CCNC(=O)c2c(C)nn(-c3ccc(F)cc3)c2-n2cccc2)cc1OC	nt	nt	5.8µM*	nt	5.2µM*	nt
CCc1cccc(CC)c1NC(=O)CCCSc1nc2ccccc2s1	15%	-22%	?	nt	12µM*	-3%
O=C1COc2ccc(C(=O)CCl)cc2N1	21µM*	-9%	?	21µM*	i	-21%
Cc1sc2ncnc(N3CCC(C(=O)Nc4ccc(Br)cc4Br)CC3)c2c1C	18%	18%	?	0%	5.8µM*	9%
CCn1cc(C(=O)OCC(=O)Nc2ccc(C)c(Cl)c2)c(=O)c2ccc(C)nc21	nt	nt	i	nt	?	nt
COc1ccc(NC(=O)C2CCC(N3C(=O)C4C5C=CC(C5)C4C3=O)CC2)cc1 (configuration not stated)	-3%	-11%	i	1%	i	-14%
C=CCN1C(=O)[C@@H]2Cc3c([nH]c4ccccc34)C(c3ccc(O)cc3)N2C1=S (some centres not stated)	-8%	-7%	i	10%	i	-25%
Cc1ccc(NC(=O)CSc2nc3ccccc3c(=O)n2CCCC(=O)NCCCN2CCOCC2)cc1C	11%	?	i	-5%	i	16µM*
COC(=O)c1[nH]c2c(c1C)C(=O)CC(c1cc(OC)ccc1OC)C2 (configuration not stated)	8.2µM*	21µM*	3.7µM*	?	5.2µM*	?
Cc1nc2ccccn2c1-c1csc(Nc2cccc(C(=O)O)c2)n1	6%	-12%	i	2%	i	-17%
COc1cccc(N/C(SCc2cccc([N+](=O)[O-])c2)=C(/C#N)C(=O)NCc2cccs2)c1	7%	0%	i	7%	i	-3%
CCOc1cc(CNc2ccc(N3CCCCC3)cc2)cc(Br)c1OCC(=O)NC(C)(C)C	?	-5%	i	11%	15µM*	-11%
Brc1ccc(OCCCCCN2CCOCC2)cc1	?	-6%	i	1%	?	-15%
Cc1cccc(N(Cc2ccccc2)C(=O)CSC(C)C(=O)Nc2cc(C)on2)c1 (configuration not stated)	?	-26%	?	13%	15µM*	1%
CCOP(=O)(OCC)C(Nc1ccccn1)c1ccccc1 (configuration not stated)	-4%	3%	i	0%	i	1%
O=Cc1c(Sc2ccccc2)nc2ccccn2c1=O	?	?	15µM*	18%	?	?
c1ccc(N2CCN(c3ccccc3)C2c2cccnc2)cc1	1%	-1%	i	-1%	i	-1%
CCOc1ncccc1C(=O)OCc1ccc(C(=O)OC)cc1	3%	?	?	7.3µM*	i	?
Cc1cc(C(=O)CSc2nnc(-c3ccco3)o2)c(C)n1C	21%	-23%	i	?	?	-19%
SMILES	MCF10A rereplic	HT1080 IDH1KD tx	KB-3-1 tox	SW480 rerep	KB-V1 cytotox	HT1080-NT tox
CCCCCCCCOC(=O)C[N+](C)(C)C/C=C(/C)Cl	7%	-14%	i	-2%	?	-4%
C=CCC(NC(=O)N(C)C)(C(C)=O)C(=O)OC (configuration not stated)	nt	-9%	i	nt	i	10%
O=C1c2ccccc2-c2cccc(NS(=O)(=O)c3ccc(C(F)(F)F)cc3)c21	4%	-6%	?	19%	23µM*	-5%
CCN(CC(=O)NC(c1ccccc1)c1ccccc1)Cc1nc2ccccc2c(=O)[nH]1	?	-28%	i	-2%[9.22 µM]	i	-16%
O=C(COC(=O)/C=C/c1ccco1)NCc1ccc2c(c1)OCO2	1%	9%	i	2%	i	0%
COc1cc2c(c(OC)c1CC=C(C)C)C[C@H](c1ccc(O)cc1O)CO2	16µM*	-8%	i	2%	i	0%
Cc1ccc(C(=O)O/N=C(\N)c2ccccn2)c(C)c1	7.3µM*	15µM*	?	?	?	16µM*
CC(C)NCC(O)Cn1c2c(c3ccccc31)CCc1c-2cnn1-c1ccccc1 (configuration not stated)	18µM*	-12%[9.24 µM]	16µM*	21%	21µM*	?
O=C(NC(c1ccc(Cl)cc1)c1cnccn1)C1CCN(CCCOc2ccccc2)CC1 (configuration not stated)	nt	?	i	nt	i	?
Cc1csc(NC(=O)c2sc3nc(-c4cccs4)ccc3c2N)n1	1%	?	i	?	21µM*	-9%
Cc1c(C(=O)NCc2ccc([N+](=O)[O-])cc2)sc(=O)n1Cc1ccc2c(c1)OCO2	nt	-30%	i	nt	15µM*	?
Cn1c(=O)c2cc(NC(=O)Cc3ccccc3F)ccc2n1C/C=C/c1ccccc1	nt	-6%	i	nt	i	-4%
